Reference: PubChem BioAssay
Records with an inconclusive call do not appear. Active and inactive are the calls of the source.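 How the source made its calls, unless noted: active means GFP signal, as percent of the solvent control, above the screen mean plus 3 SD, about 149; inconclusive means no reading because the compound's own fluorescence upset strain identification; inactive means the rest.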

Columns and labels:
[1] = rapamycin-like changes in RPL19A-GFP expression – cell-based, S. cerevisiae, multiplex flow cytometry, primary screen (AID 1862; in the data active means percent of DMSO control GFP below about 86%;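 further: lower values mimic rapamycin by blocking the RPL19A rise seen in DMSO cells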); settings: S. cerevisiae RPL19A-GFP strain, flow cytometry fluorescence, 3 h; at 10 µM; stronger effect = lower value
[2] = TOR pathway GLN3 branch reporter MEP2-GFP changes – S. cerevisiae, multiplex flow cytometry, primary screen (AID 1867;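 active means GFP response, as percent of the DMSO control, above the screen-wide mean plus 3 SD, about 139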;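 further: median GFP channel fluorescence of barcode-gated MEP2-GFP cells measured by flow cytometry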); settings: S. cerevisiae MEP2-GFP strain, 3 h, at 10 µM, stronger effect = higher value, 100% means same as DMSO wells
[3] = TOR pathway RTG branch CIT2 reporter changes – S. cerevisiae, GFP fusion, multiplex flow cytometry, primary screen (AID 1870;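 active means percent response above a set limit, the screen-wide mean plus 3 SD, cut at about 130% in these data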;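 further: barcoded CIT2-GFP strain pooled with four other GFP strains with rapamycin as positive control; median GFP fluorescence per well over plate mean of DMSO wells so 100% = DMSO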); settings: S. cerevisiae CIT2-GFP expression, 3 h, at 10 µM, stronger effect = higher value
[4] = TOR pathway LAP4-GFP level changes – S. cerevisiae, multiplex flow cytometry, primary screen (AID 1873); settings: S. cerevisiae LAP4-GFP expression, 3 h, at 10 µM, stronger effect = higher value
[5] = yeast AGP1-GFP level changes, GLN3 branch – cell-based, multiplex flow cytometry, S. cerevisiae, primary screen (AID 1887;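 active means GFP signal above the screen-wide mean plus 3 SD, that is over about 124.5% of the solvent control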;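 further: AGP1-GFP fusion strain of S. cerevisiae within a five-strain barcoded multiplex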); settings: 3 h, at 10 µM, stronger effect = higher value
[6] = reduced mouse 2C T cell binding to pMHC/ICAM-1 vesicles – MLPCN validation set, flow cytometry, LFA-1/ICAM-1 modulator project, pilot screen (AID 2523;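 active means response below a set limit, under 55% cells CD8-positive and vesicle-bound, and CD8 cells' 90th-percentile brightness under 279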;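 on vesicle binding response: mean PE anti-B7-1 fluorescence of CD8+ cells relative to row control; 100% = QL9-loaded vesicles with DMSO vehicle in the same plate row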); settings: 2C mouse CD8+ T cells, at 7 µM, stronger effect = lower value; double positive events: measured here: CD8+/vesicle+ event percentage
[7] = target: Integrin beta-1 (Homo sapiens) + Integrin alpha-4 (Homo sapiens) (UniProt P13612+P05556); test: alpha4beta1 integrin LIBS antibody binding reduction – U937 cells, HUTS-21 mAb, flow cytometry, validation set, VLA-4 allosteric modulator project, pilot screen (AID 2674;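 active means inhibition above 50%, about 3 SD of the validation set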;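 further: antibody binding induced by the VLA-4 ligand LDV present at three times its Kd; 0% = LDV ligand with antibody and no compound and 100% = antibody without LDV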); settings: HUTS-21 LIBS mAb binding, at 6.7 µM, stronger effect = higher value, binding induced by LDV ligand
Integrin beta-1 (Homo sapiens) + Integrin alpha-4 (Homo sapiens), sequence (P05556 whole entry, looked up): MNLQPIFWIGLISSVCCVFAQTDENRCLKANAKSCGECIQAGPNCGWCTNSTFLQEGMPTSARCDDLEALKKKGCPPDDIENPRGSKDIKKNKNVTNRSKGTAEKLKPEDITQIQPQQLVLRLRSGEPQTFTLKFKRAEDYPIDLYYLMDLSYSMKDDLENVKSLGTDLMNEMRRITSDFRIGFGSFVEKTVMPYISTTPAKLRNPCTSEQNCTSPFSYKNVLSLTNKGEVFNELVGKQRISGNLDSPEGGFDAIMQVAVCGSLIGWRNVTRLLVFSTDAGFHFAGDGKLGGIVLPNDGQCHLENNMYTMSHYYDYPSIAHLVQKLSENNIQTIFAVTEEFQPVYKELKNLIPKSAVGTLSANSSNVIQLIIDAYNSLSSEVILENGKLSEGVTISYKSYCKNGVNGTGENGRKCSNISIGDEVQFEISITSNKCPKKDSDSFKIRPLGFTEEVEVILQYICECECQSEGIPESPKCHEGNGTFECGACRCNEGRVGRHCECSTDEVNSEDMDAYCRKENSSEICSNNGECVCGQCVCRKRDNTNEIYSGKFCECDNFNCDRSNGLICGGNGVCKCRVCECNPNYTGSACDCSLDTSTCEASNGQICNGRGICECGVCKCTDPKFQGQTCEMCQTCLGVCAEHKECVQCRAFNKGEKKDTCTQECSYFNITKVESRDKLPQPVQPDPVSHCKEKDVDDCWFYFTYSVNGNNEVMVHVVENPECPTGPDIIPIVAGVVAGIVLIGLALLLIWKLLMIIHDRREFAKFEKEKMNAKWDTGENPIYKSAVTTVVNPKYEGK
Integrin beta-1 (Homo sapiens) + Integrin alpha-4 (Homo sapiens), sequence (P13612 whole entry, looked up): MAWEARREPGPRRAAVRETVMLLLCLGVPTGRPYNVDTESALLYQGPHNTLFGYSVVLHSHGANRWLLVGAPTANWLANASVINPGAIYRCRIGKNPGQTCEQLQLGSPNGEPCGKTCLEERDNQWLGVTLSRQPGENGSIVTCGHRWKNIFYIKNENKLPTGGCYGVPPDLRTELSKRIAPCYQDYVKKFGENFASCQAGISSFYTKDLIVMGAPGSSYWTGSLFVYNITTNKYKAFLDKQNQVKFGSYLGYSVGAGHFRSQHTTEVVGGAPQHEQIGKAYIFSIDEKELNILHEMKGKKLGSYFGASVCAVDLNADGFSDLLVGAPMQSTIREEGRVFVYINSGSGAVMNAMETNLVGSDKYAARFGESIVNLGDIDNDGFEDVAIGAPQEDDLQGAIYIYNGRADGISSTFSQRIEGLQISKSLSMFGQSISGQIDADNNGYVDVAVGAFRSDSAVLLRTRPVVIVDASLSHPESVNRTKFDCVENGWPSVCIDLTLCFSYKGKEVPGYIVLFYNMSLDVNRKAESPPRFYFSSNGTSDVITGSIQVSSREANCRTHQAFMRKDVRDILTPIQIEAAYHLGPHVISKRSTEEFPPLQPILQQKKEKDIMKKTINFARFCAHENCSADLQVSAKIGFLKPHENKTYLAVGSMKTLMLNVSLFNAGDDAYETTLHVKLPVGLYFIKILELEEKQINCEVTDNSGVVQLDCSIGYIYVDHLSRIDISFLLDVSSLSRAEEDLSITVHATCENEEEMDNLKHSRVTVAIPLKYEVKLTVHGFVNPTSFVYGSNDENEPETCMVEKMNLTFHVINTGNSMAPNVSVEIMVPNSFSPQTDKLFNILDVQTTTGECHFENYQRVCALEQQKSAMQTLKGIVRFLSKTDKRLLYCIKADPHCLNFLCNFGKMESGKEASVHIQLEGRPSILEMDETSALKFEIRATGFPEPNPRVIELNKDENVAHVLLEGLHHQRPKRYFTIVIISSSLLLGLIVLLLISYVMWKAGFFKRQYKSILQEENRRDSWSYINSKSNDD

[8] = calorie-restriction mimetic ROS inhibitors, yeast – validation compound set, pilot screen (AID 2706;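 active means superoxide response below 65% of plate, a cut near 3 SD across the whole screen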;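 further: yeast exposed to compound for one week at 30 degrees C before staining; 100% = mean of all compound wells on the same plate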); settings: S. cerevisiae aging, superoxide DHE fluorescence; at 10 µM; stronger effect = lower value
[9] = target: Beta-adrenergic receptor kinase 1 (Homo sapiens) (UniProt P25098); test: GRK2 binders displacing RNA aptamer, biochemical, validation, human GRK2, bead flow cytometry (AID 488806;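 active means aptamer binding inhibition above 30%, about 3 SD of noise from non-fluorescent compounds; inactive means inhibition at or below 30%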); settings: bead-bound GRK2, FAM-aptamer displacement, at 10 µM, stronger effect = higher value
Beta-adrenergic receptor kinase 1 (Homo sapiens), sequence (P25098 whole entry, looked up): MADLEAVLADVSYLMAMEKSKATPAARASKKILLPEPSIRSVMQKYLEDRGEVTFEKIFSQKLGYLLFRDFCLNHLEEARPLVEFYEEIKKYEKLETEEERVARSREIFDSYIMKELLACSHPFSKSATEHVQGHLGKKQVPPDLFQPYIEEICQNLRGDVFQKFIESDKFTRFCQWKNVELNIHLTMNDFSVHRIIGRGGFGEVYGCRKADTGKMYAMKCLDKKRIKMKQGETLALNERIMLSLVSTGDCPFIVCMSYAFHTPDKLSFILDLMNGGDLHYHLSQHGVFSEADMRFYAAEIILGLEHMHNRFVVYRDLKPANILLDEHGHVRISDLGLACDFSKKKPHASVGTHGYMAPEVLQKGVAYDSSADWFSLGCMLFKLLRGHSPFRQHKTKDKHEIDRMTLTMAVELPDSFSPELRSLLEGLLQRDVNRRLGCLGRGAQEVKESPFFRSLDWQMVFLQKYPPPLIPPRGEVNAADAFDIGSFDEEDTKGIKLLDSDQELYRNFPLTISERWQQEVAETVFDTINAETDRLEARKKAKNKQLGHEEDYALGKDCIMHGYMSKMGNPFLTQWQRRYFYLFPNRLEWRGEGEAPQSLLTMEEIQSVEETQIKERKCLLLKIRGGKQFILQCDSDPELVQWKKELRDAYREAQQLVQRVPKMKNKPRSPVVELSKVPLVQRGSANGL

[10] = target: Beta-2 adrenergic receptor (Homo sapiens) (UniProt P07550); test: agonist-induced loss of surface beta2AR – cell-based, FAP fluorogen, flow cytometry, validation set, pilot screen (AID 504459;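 active means percent response above 42, roughly 3 SD of non-fluorescent test compounds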;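 further: agonist-driven loss of surface beta2AR via internalization measured by FAP dye flow cytometry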); settings: Am2.2-beta2AR cells, at 10 µM, stronger effect = higher value
Beta-2 adrenergic receptor (Homo sapiens), sequence (P07550 whole entry, looked up): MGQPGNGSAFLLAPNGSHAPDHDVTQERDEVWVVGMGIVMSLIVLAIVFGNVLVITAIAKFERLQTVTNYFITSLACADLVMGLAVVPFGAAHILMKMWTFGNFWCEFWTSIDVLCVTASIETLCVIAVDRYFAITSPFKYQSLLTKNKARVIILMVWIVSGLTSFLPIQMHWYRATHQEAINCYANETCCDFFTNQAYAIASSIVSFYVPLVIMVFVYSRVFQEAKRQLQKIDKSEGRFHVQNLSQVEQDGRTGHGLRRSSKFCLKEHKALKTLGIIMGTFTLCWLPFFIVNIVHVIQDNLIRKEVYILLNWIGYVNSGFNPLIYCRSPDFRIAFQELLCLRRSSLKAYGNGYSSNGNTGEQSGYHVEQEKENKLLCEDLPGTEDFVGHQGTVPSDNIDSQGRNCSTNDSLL

[11] = target: AP-2 complex subunit beta (Homo sapiens) (UniProt P63010); test: beta-arrestin/AP2 interaction blockers – biochemical, validation set, GST-AP2 beads, flow cytometry, pilot screen (AID 504541;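 active means inhibition above 54%, about 3 SD of non-fluorescent compounds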;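 further: AP2 carries R879A mutation and is captured from E. coli lysate; bead-bound FITC arrestin peptide fluorescence measuring arrestin peptide binding to AP2; 0% = DMSO wells and 100% = excess unlabeled arrestin peptide control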); settings: FITC arrestin peptide, at 10 µM, stronger effect = higher value, AP2 beta2 appendage fragment, R879A mutant
AP-2 complex subunit beta (Homo sapiens), sequence (P63010 whole entry, looked up, the tested form may be a part, one chain of several): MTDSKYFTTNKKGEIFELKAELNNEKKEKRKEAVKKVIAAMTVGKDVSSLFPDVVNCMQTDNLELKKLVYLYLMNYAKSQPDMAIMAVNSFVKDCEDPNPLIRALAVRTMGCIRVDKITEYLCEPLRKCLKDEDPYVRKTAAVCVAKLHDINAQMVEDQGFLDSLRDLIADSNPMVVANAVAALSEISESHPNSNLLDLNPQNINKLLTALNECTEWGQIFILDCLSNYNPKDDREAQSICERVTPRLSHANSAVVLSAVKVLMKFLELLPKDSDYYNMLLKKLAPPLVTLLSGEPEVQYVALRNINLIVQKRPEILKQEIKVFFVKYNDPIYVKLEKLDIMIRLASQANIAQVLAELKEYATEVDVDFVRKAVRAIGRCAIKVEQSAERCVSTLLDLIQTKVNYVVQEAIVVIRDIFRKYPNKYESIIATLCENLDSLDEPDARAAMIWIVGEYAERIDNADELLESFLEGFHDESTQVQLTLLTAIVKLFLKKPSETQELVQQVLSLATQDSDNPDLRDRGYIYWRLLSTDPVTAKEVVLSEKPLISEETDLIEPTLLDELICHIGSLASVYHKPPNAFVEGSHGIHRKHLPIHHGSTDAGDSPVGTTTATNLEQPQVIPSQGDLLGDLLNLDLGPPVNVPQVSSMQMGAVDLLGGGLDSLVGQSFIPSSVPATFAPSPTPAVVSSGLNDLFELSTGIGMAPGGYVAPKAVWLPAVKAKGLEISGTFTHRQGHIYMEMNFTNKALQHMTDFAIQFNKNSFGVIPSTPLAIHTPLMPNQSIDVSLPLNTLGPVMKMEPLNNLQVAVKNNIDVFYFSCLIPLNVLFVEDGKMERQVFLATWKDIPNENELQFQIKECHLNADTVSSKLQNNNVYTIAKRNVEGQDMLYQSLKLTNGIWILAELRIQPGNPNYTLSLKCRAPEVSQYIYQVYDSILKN

[12] = cytosolic pH regulators acting via V-ATPase – S. cerevisiae, pHLuorin, HTS validation (AID 504600; in the data active means response above about 15%;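 further: plate controls were DMSO for no effect and reference compound for full effect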); settings: V-ATPase proton transport, at 10 µM, stronger effect = higher value
[13] = system: anti-desmoglein-3 scFv antibody binding to human DSG3; test: blockers of pathogenic pemphigus antibody–desmoglein-3 binding – biochemical, validation compound set, bead-based, flow cytometry, pilot screen (AID 588368;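 active means binding below the plate cutoff, the plate median minus 3 SD, with a reading above zero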;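 further: signal is the median channel fluorescence of bead-bound GFP antibody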); settings: Protein G beads, DSG3-Fc, scFv-GFP binding, at 10 µM, stronger effect = lower value
[14] = Nile Red efflux blockade in pump-expressing yeast – validation compound set, multiplex, phenotypic, pilot screen (AID 588506;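 active means efflux inhibition above 0.42, the validation set average plus 4 SD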;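 further: Nile Red retained in cells so higher fluorescence means more efflux inhibition; 0 = negative control wells and 1 = enniatin B 25 µM full block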); settings: S. cerevisiae pump-expressing triplex, Nile Red efflux flow cytometry; at 10 µM; stronger effect = higher value; the pumps come from Candida albicans
[15] = target: ATP-binding cassette sub-family B member 6 (Homo sapiens) (UniProt Q9NP58); test: blockers of ABCB6-driven porphyrin uptake – K562-ABCB6 cells, flow cytometry, validation set, pilot screen (AID 588550;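 active means inhibition above the screen-wide mean plus 3 SD, about 51%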;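 further: 0% = DMSO wells and 100% = benzethonium chloride 70 µM positive control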); settings: K562-ABCB6 porphyrin accumulation, 1 h, at 10 µM, stronger effect = higher value
ATP-binding cassette sub-family B member 6 (Homo sapiens), sequence (Q9NP58 whole entry, looked up): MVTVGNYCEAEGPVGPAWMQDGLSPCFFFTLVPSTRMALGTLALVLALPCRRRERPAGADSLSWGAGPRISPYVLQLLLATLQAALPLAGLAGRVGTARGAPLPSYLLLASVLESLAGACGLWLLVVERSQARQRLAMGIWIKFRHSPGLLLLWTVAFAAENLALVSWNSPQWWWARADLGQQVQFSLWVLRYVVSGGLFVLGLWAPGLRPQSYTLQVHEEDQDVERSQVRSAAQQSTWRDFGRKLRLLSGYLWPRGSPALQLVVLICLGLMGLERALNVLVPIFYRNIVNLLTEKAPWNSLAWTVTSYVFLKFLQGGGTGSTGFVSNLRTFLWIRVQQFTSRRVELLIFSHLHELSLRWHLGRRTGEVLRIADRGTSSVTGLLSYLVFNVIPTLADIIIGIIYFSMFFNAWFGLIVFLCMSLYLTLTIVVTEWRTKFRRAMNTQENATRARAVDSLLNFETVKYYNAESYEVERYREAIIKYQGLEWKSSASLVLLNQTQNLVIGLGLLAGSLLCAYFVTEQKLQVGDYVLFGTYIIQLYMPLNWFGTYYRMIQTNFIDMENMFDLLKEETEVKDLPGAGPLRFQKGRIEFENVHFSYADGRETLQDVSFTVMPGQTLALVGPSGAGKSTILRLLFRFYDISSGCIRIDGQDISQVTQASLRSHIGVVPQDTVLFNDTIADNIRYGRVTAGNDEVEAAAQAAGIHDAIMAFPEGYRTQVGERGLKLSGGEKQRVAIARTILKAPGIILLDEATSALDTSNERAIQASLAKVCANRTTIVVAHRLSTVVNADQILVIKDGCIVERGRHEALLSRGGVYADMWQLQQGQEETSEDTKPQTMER

[16] = AML differentiation inducers, ER-HoxA9 marrow cells – cell-based, GFP/MAC1 double positive, flow cytometry, validation set, primary screen (AID 588685;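 active means differentiation response of at least 50%, scaled between solvent and reference control, from cells with both markers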;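 further: compound exposure lasts four days before antibody staining and flow analysis; 0% = DMSO wells and 100% = 5 µM fulvestrant positive control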); settings: stronger effect = higher value, normalized: vehicle 0, fulvestrant 100

Cn1cc(/C=C/C(=O)c2ccccc2)c2ccccc21
58.1%: double positive events [6]
inactive: percent of DMSO control GFP [1] 98% | GFP response vs DMSO [2] 107% | percent response of DMSO control [3] 87.2% | GFP response vs DMSO [4] 133% | GFP response, % of DMSO [5] 89.7% | vesicle binding response [6] 230% | inhibition [7] -1.79% | superoxide response (% of plate) [8] 102% | aptamer binding inhibition [9] 1% | response [10] 32.6% | inhibition [11] 4.67% | response [12] -2% | binding (% of control) [13] 101% | efflux inhibition (fraction of control) [14] -0.1 | inhibition [15] 4% | differentiation response [16] -10.4%

CC(=O)NC(NC(=S)N1CCCCCC1)C(Cl)(Cl)Cl (stereo not drawn)
64.5%: double positive events [6]
inactive: percent of DMSO control GFP [1] 102% | GFP response vs DMSO [2] 104% | percent response of DMSO control [3] 98.9% | GFP response vs DMSO [4] 95.3% | GFP response, % of DMSO [5] 99.5% | vesicle binding response [6] 126% | inhibition [7] -20.2% | superoxide response (% of plate) [8] 104% | aptamer binding inhibition [9] 0% | response [10] 2.95% | inhibition [11] -7.04% | response [12] 0.33% | binding (% of control) [13] 94.8% | efflux inhibition (fraction of control) [14] 0.05 | inhibition [15] -1% | differentiation response [16] 6.11%

COc1ccc(C(=O)CCN2CCc3cc(OC)c(OC)cc3C2)cc1
59%: double positive events [6]
inactive: percent of DMSO control GFP [1] 104% | GFP response vs DMSO [2] 116% | percent response of DMSO control [3] 107% | GFP response vs DMSO [4] 70.3% | GFP response, % of DMSO [5] 99.7% | vesicle binding response [6] 115% | inhibition [7] 1.12% | superoxide response (% of plate) [8] 111% | aptamer binding inhibition [9] 2% | response [10] 2.49% | inhibition [11] -1.91% | response [12] -2.28% | binding (% of control) [13] 96.7% | efflux inhibition (fraction of control) [14] 0.42 | inhibition [15] 13% | differentiation response [16] 4.97%

CN(CCO)CC(O)Cn1cnc2c1c(=O)n(C)c(=O)n2C (stereo not drawn) (tested in a mixture with another compound)
inactive: percent of DMSO control GFP [1] 101% | GFP response vs DMSO [2] 109% | percent response of DMSO control [3] 100% | GFP response vs DMSO [4] 106% | GFP response, % of DMSO [5] 112% | vesicle binding response [6] 211% | inhibition [7] 14.2% | superoxide response (% of plate) [8] 93.2% | aptamer binding inhibition [9] -1% | response [10] -18.1% | inhibition [11] -3.41% | response [12] -1.98% | binding (% of control) [13] 103% | efflux inhibition (fraction of control) [14] -0.09 | inhibition [15] 7% | differentiation response [16] -3.02%
62.5%: double positive events [6]

COCCOC(=O)C1=C(C)NC(C)=C(C(=O)OC(C)C)C1c1cccc([N+](=O)[O-])c1 (stereo not drawn)
58.9%: double positive events [6]
inactive: percent of DMSO control GFP [1] 102% | GFP response vs DMSO [2] 105% | percent response of DMSO control [3] 111% | GFP response vs DMSO [4] 94.7% | GFP response, % of DMSO [5] 99.4% | vesicle binding response [6] 182% | inhibition [7] 4.73% | superoxide response (% of plate) [8] 106% | aptamer binding inhibition [9] -1% | response [10] -6.98% | inhibition [11] -3.69% | response [12] 8.68% | binding (% of control) [13] 97.4% | efflux inhibition (fraction of control) [14] -0.17 | inhibition [15] -4% | differentiation response [16] -10.5%

CCn1c(SCC(=O)c2ccccc2)nc2ccccc2c1=O
active: efflux inhibition (fraction of control) [14] 0.53
inactive: percent of DMSO control GFP [1] 103% | GFP response vs DMSO [2] 108% | percent response of DMSO control [3] 99.7% | GFP response vs DMSO [4] 115% | GFP response, % of DMSO [5] 104% | vesicle binding response [6] 176% | inhibition [7] -18.5% | superoxide response (% of plate) [8] 110% | aptamer binding inhibition [9] -1% | response [10] 0.7% | inhibition [11] 9.92% | response [12] -1.15% | binding (% of control) [13] 99.6% | inhibition [15] 9% | differentiation response [16] -14.8%
60.3%: double positive events [6]

O=Cc1ccc(OC(=O)c2cccnc2)cc1
58.7%: double positive events [6]
inactive: percent of DMSO control GFP [1] 101% | GFP response vs DMSO [2] 91.9% | percent response of DMSO control [3] 107% | GFP response vs DMSO [4] 78.6% | GFP response, % of DMSO [5] 99.5% | vesicle binding response [6] 209% | inhibition [7] 2.3% | superoxide response (% of plate) [8] 98.5% | aptamer binding inhibition [9] 1% | response [10] -10.5% | inhibition [11] -1.7% | response [12] 1.76% | binding (% of control) [13] 93% | efflux inhibition (fraction of control) [14] 0.05 | inhibition [15] 4% | differentiation response [16] 16.8%

CC1(c2ccccc2)CC(C)(C)N2C(=O)C(=O)c3cccc1c32 (stereo not drawn)
60.1%: double positive events [6]
inactive: percent of DMSO control GFP [1] 108% | GFP response vs DMSO [2] 97.4% | percent response of DMSO control [3] 99.6% | GFP response vs DMSO [4] 81.1% | GFP response, % of DMSO [5] 95.7% | vesicle binding response [6] 148% | inhibition [7] -7.25% | superoxide response (% of plate) [8] 109% | aptamer binding inhibition [9] 4% | response [10] 20.4% | inhibition [11] 0.89% | response [12] 3.44% | binding (% of control) [13] 98.7% | efflux inhibition (fraction of control) [14] 0.15 | inhibition [15] 5% | differentiation response [16] 0.8%

CCOc1ccc2nc(NC(=O)NC3CCCCC3)sc2c1
inactive: percent of DMSO control GFP [1] 104% | GFP response vs DMSO [2] 105% | percent response of DMSO control [3] 98.6% | GFP response vs DMSO [4] 107% | GFP response, % of DMSO [5] 107% | vesicle binding response [6] 215% | inhibition [7] -1.09% | superoxide response (% of plate) [8] 89.5% | aptamer binding inhibition [9] 4% | response [10] 3.3% | inhibition [11] 42.2% | response [12] -7.78% | binding (% of control) [13] 93.8% | inhibition [15] -4% | differentiation response [16] -3.11%
64.2%: double positive events [6]
active: efflux inhibition (fraction of control) [14] 0.8
